ssDAF12 agonist: S. stercoralis DAF-12 nuclear receptor activators, primary screen, cell-based, luminescence, HEK293, GRIP1 co-expression, lit1-tk-luc. Nuclear hormone receptor DAF-12 (Strongyloides stercoralis). HEK293 ssDAF-12/GRIP1 lit1-tk-luc reporter; % of 3 µM dafachronic acid response. activation, % at 6.8 µM. 370,000 tested, 1% active. AID 652126, 2013;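 active = activation above the mean over all tested compounds plus 3 SD, cut at about 0.9% in these data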
hcDAF12 agonist: H. contortus DAF-12 nuclear receptor activators, primary screen, cell-based, luminescence, HEK293, lit1-tk-luc reporter | HEK293 hcDAF-12 lit1-tk-luc reporter; 0% DMSO, 100% Δ7-dafachronic acid | activation, % at 6.8 µM | 370,000 tested, 1.4% active | AID 652067, 2013;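 active = activation above the mean of all tested compounds plus 3 SD, cut at about 5.5% in these data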
DAX1 inh-1: DAX1 (NR0B1) inhibitors, primary screen, cell-based, HEK293, Gal4-DAX1, luciferase luminescence; Nuclear receptor subfamily 0 group B member 1 (Homo sapiens), P51843; HEK293 Gal4-DAX1 luciferase reporter; inhibition, % at 6.75 µM; 340,000 tested, 0.99% active; AID 504766, 2011;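 active = inhibition above the mean over all tested compounds plus 3 SD, cut at about 4.2% in these data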;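 note: inhibition shows as a rise in luminescence from relieved DAX1 repression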
Target sequence (P51843 207-470 limits assumed): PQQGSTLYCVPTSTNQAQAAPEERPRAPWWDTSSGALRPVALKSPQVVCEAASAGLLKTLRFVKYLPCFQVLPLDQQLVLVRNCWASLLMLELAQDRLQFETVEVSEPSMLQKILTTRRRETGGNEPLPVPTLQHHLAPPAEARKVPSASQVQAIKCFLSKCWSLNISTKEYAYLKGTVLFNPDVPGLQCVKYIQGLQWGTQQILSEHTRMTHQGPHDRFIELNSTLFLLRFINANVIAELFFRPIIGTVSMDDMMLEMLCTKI
hgDAF-12 ag: H. glycines DAF-12 receptor agonists, primary screen, cell-based, luminescence, HEK293, GAL4 fusion, UAS-luciferase; HEK293 GAL4-hgDAF12 UAS-luciferase reporter, agonist luminescence; normalized to butyrate control; Nuclear hormone receptor DAF-12 (Heterodera glycines), GAL4 fusion; activation, % at 6.8 µM; 370,000 tested, 1.8% active;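 active = activation above a cutoff set at the mean of all screened compounds plus 3 SD, cut at about 10% in these data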
DAX1 inh-2: DAX1 (NR0B1) inhibitors on StAR promoter, primary screen, cell-based, luminescence, SF-1 (NR5A1), full-length DAX-1. 370,000 tested, 1.1% active. inhibition, % at 6.8 µM. HEK293T StAR-luciferase reporter, SF-1/DAX-1 repression relief;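 active = inhibition above the mean over all tested compounds plus 3 SD, cut at about 3.6% in these data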;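 note: higher inhibition means more luminescence from relief of DAX-1 repression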
Large screens that a line does not name were inactive. In the library only some 4.1% were active in any assay of this set; here they are far more common.

CCN1CCN(CCCNC(=O)c2cc3c(=O)oc4ccc(C)cc4c3s2)CC1	none
CC1CCC(NC(=O)CNC(=O)c2cccs2)CC1 (stereo unspecified)	DAX1 inh-2 4.4
COC(=O)c1ccccc1NC(=O)c1c(Br)cnn1C	none
COc1ccc(Nc2nccc3c2nnn3C)cc1	DAX1 inh-2 4.2
CCn1cc(CN2CCN(Cc3ccccc3)C(CCO)C2)c2ccccc21 (stereo unspecified)	DAX1 inh-1 4.2
CCOC(=O)c1[nH]c2ccc(OC)cc2c1NC(=O)c1ccccc1C(=O)O	DAX1 inh-1 4.3
COc1ccc(NC(=O)Nc2cc(C)ccc2F)cc1	DAX1 inh-2 3.9
CCn1cnc2cc(NCc3ccc(C)cc3)ccc21	DAX1 inh-2 4.4
CN(C)c1ccc(NC(=O)Nc2ccc3c(c2)nnn3C)cc1	DAX1 inh-1 6.5
Cc1cccc(OCC(=O)Nc2ccc3c(c2)nc(CCN2CCN(C)CC2)n3C)c1	DAX1 inh-1 4.9
Cc1ccc(NC(=O)OCc2cc(-c3ccccc3)on2)cc1	none
COc1ccc(-c2cc3c(=O)n(CC(=O)NC4CCN(Cc5ccccc5)CC4)ncn3n2)cc1	none
CCOc1ccc(N(CC(=O)NCc2ccccc2C)S(C)(=O)=O)cc1	DAX1 inh-1 4.3
CCOc1cc(/C=N/N=C2/NC(=O)C(CC(=O)O)S2)ccc1OCc1ccc(Cl)cc1Cl (stereo unspecified)	none (no result: ssDAF12 agonist, hcDAF12 agonist, hgDAF-12 ag, DAX1 inh-2)
CC(C)(C)NC(=O)NC(=O)COC(=O)CNS(=O)(=O)c1ccc(Br)cc1Cl	DAX1 inh-1 5.8
CON(C)S(=O)(=O)c1cccc(C(=O)N(CC(=O)Nc2ccccc2C(F)(F)F)Cc2ccco2)c1	none
CC(=O)c1cc(-c2ccc3c(c2)OCO3)c(=O)n2c1CCC2	none (no result: DAX1 inh-1)
CCOC(=O)[C@@]12CN(C(=O)OC(C)(C)C)CC=C1N(Cc1ccc(OC)cc1)C(=O)[C@H]2CC(=O)NCc1cccs1	none (no result: DAX1 inh-1)
CCOc1ccc(N(CC(=O)NCCSCc2ccccc2Cl)S(C)(=O)=O)cc1	none
COC(=O)C[C@H]1CC[C@H]2[C@H](COc3ccc(NS(=O)(=O)c4ccccc4C)cc3C(=O)N2C)O1	none (no result: DAX1 inh-1)
O=C(NCc1csc(-c2cccs2)n1)C1CCCCC1	DAX1 inh-1 4.5
CCCCCCn1cc(CN2CC(N3CCN(CCN(C)C)CC3)CS2(=O)=O)nn1 (stereo unspecified)	DAX1 inh-2 3.9 (no result: DAX1 inh-1)
CN(C)CCNC(=O)c1sc2cccc(F)c2c1Cl	none
CNc1cncc(-c2cccc(OC)c2F)n1	DAX1 inh-2 4.2 (no result: DAX1 inh-1)
Cc1ccc(-c2ccc(CCC(=O)O)o2)cc1	ssDAF12 agonist 2.6
CC(=O)N/C(=C\c1ccccc1)C(=O)OCC(=O)NC1CCCC1	hcDAF12 agonist 6.4
c1cncc(CNc2cccc(-c3nc4ccccc4[nH]3)c2)c1	hgDAF-12 ag 11
O=C(N/N=C/c1ccccc1OC(=O)c1ccc2c(c1)OCO2)c1cccc(F)c1	none
COc1cc(/C=C/C(=O)O)cc(S(=O)(=O)N2CCc3ccccc32)c1OC	ssDAF12 agonist 2.3
Cc1ccc(-c2nc3c4ccccc4ccn3c2Cc2ccsc2)cc1	ssDAF12 agonist 1.4 (no result: DAX1 inh-1)
c1ccc(COc2ccc3nocc3c2)cc1	hgDAF-12 ag 11
Cc1ccc(C(=O)N2CCN(c3ccc(NC(=O)c4cccnc4Cl)cc3)CC2)cc1	none
O=S(=O)(c1cccs1)N1CN(Cc2ccco2)c2nc3ccccc3nc21	ssDAF12 agonist 0.9
Cc1nnc(NC(=O)c2ccc(N3CCCC3=O)cc2)s1	none
COc1ccc(C2N(c3ccc(F)cc3)C(=O)C3CCCN32)cc1 (stereo unspecified)	DAX1 inh-1 5.2
Cc1ccccc1CC(=O)Nc1nnc(-c2cccnc2)s1	none (no result: DAX1 inh-1)
CN(c1c2c(nc3ncnn13)CCCC2)C1CCCCC1	none (no result: DAX1 inh-1)
COC(=O)[C@]12C[C@H](CC(=O)N3CCOCC3)C(=O)N(Cc3cccc4ccccc34)C1=C[C@H](C(C)C)O[C@@H]2C1CC1	none (no result: DAX1 inh-1)
O=C(NC(=S)N(CCO)Cc1ccccc1)c1ccc(S(=O)(=O)N2CCCC2)cc1	ssDAF12 agonist 2.0
O=C(NC1CCCC1)c1ccc(COc2ccccc2)o1	none (no result: DAX1 inh-1)
C/C(=N/NC(=O)c1cccs1)c1ccc(NC(=O)COc2ccc(Cl)cc2)cc1	DAX1 inh-1 4.7, hgDAF-12 ag 12
CCN(CC)S(=O)(=O)c1ccc(S(=O)(=O)N2CCN(CCC#N)CC2)cc1	none
C/C(=N/NC(=O)c1ccc(C(C)(C)C)cc1)c1cccnc1	none (no result: DAX1 inh-1)
COC(=O)Cn1c(C(O)c2ccccc2)nc2ccccc21 (stereo unspecified)	ssDAF12 agonist 1.7
O=C(CSc1nc2ncccc2[nH]1)NCc1ccccc1	DAX1 inh-1 4.7
COc1ccc([N+](=O)[O-])cc1NC(=S)NC(C)=O	DAX1 inh-1 8.8
Cc1ccc(C(=O)Nc2cnc3ccccn3c2=O)cc1	DAX1 inh-2 4.0
Clc1ccccc1OCCCn1ccnc1	ssDAF12 agonist 1.4
Clc1ccc(/C=N/Nc2ncnc3nc[nH]c23)cc1	DAX1 inh-1 4.9
Cn1c(=O)ccc2ccccc21	none (no result: DAX1 inh-1)
O=C(Nc1ccc(N2CCOCC2)cc1)c1ccc(Br)o1	hgDAF-12 ag 12
Cc1cnc(C(=O)Nc2ccc(C(C)C)cc2)cn1	hgDAF-12 ag 12
CCCCNC(=S)N(CCN(CC)CC)Cc1cc2cc3c(cc2[nH]c1=O)OCCO3	DAX1 inh-1 4.3
Oc1ccc(Br)cc1-c1cc(-c2ccccc2F)[nH]n1	hcDAF12 agonist 5.8
Cc1c(C#N)c(O)n(CCO)c(=O)c1N=Nc1ccc(S(N)(=O)=O)cc1	none
COc1ccc(CCNc2nc3ccccc3n3cnnc23)cc1OC	none
O=C(Nc1cc(-c2ccccc2)[nH]n1)c1ccc(Cl)cc1	ssDAF12 agonist 1.7
O=C(Nc1ccc(F)cc1F)c1ccc2nc(N3CCOCC3)sc2c1	none
CCCN1C(=O)C(NC(=O)c2ccncc2)(C(F)(F)F)C2=C1CC(C)(C)CC2=O (stereo unspecified)	ssDAF12 agonist 0.9
O=C(NCc1cccnc1)c1csc([C@@H]2C[C@H](O)[C@@H](CO)O2)n1	none (no result: DAX1 inh-1)
COc1ccc(NC(=O)CCC(=O)c2cccs2)c(OC)c1	none (no result: ssDAF12 agonist, hcDAF12 agonist, hgDAF-12 ag, DAX1 inh-2)
CC(=O)c1cccc(NC(=S)NC(=O)c2ccc(Cl)cc2)c1	none
CN(C)S(=O)(=O)N1CCc2ccccc21	none
CN(CC#Cc1ccccc1)C(N)=NC(=O)/C=C/c1cccc(C(F)(F)F)c1	none (no result: DAX1 inh-1)
O=C(COc1ccc2c(c1)OCO2)Nc1ccc(Cl)cn1	none
